# Laboratory results: PubChem BioAssay
# The source made the active and inactive calls.
# System: not listed separately
# Experiment: change in splice reporter luminescence, either direction, cell-based, HEK293, spliceosome inhibition project, primary screen (AID 1101);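 further: HEK293 cells carrying a splicing-competent luciferase reporter gene; test concentration not given here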
# Settings: HEK293 splicing luciferase reporter, 24 h, higher = more signal, called active from +8 up or from −8 down
row,Structure (SMILES),z-score
1,C=CC[C@]1(C(=O)NCc2ccccc2)N=C(c2ccc(OCCCO)cc2)O[C@H]1c1ccccc1N=[N+]=[N-],-0.457 (inactive)
2,OCCCC1=CC(c2cccs2)N(Cc2cc3c(cc2Br)OCO3)CC1 (centres undefined),-0.252 (inactive)
3,COc1ccc(C#Cc2ccc3c(c2)[C@]2(C(=O)N3)[C@H](C(=O)Nc3nc4ccccc4s3)[C@H]3C(=O)O[C@H](c4ccccc4)[C@H](c4ccccc4)N3[C@@H]2c2ccc(O)cc2)cc1,-0.444 (inactive)
4,NC(=O)[C@@H]1[C@H]2C(=O)O[C@H](c3ccccc3)[C@H](c3ccccc3)N2[C@H](c2ccc(O)cc2)[C@@]12C(=O)Nc1ccccc12,-0.936 (inactive)
5,CCCCC(CC)C(O)C1C=CC2C(=O)N(Cc3ccccc3)C(=O)C2N1n1cnnc1 (centres undefined),-0.44 (inactive)
6,O=C1O[C@H](c2ccccc2)[C@H](c2ccccc2)N2[C@H]1[C@@H](C(=O)N1CCCCCCC1)[C@]1(C(=O)Nc3ccc(C#CCCO)cc31)[C@H]2c1ccccc1OCCO,-0.207 (inactive)
7,C=CCNC(=O)[C@H]1[C@@H]2C(=O)O[C@@H](c3ccccc3)[C@@H](c3ccccc3)N2[C@@H](c2ccccc2OCCO)[C@]12C(=O)Nc1ccc(C#CCCO)cc12,-0.411 (inactive)
8,COc1ccc(C#Cc2ccc3c(c2)[C@]2(C(=O)N3)[C@H](c3ccccc3OCCO)N3[C@H](c4ccccc4)[C@H](c4ccccc4)OC(=O)[C@H]3[C@@H]2C(=O)Nc2nc3ccccc3s2)cc1,-1.11 (inactive)
9,CN1C(=O)C2C=CC(C(O)C3CC=CCC3)N(N(c3ccccc3)c3ccccc3)C2C1=O (centres undefined),0.773 (inactive)
10,O=C1O[C@@H](c2ccccc2)[C@@H](c2ccccc2)N2[C@@H](c3ccccc3OCCO)[C@]3(C(=O)Nc4ccccc43)[C@@H](C(=O)Nc3nc4ccccc4s3)[C@H]12,-1.86 (inactive)
11,O=C1NC(=O)C2C1C=CC(C(O)c1cc(C(F)(F)F)cc(C(F)(F)F)c1)N2Nc1ccccn1 (centres undefined),1.35 (inactive)
12,O=C(N1CCCCC1)[C@]1(Cc2ccccc2)N=C(c2ccc(OCCCO)cc2)O[C@@H]1c1ccccc1,-0.555 (inactive)
13,CC(C)c1ccc(NN2C(C(O)c3ccc(B(O)O)cc3)C=CC3C(=O)N(c4ccccc4)C(=O)C32)cc1 (centres undefined),0.844 (inactive)
14,NC(=O)NCC#Cc1ccc2c(c1)[C@]1(C(=O)N2)[C@H](c2ccc(O)cc2)N2[C@H](c3ccccc3)[C@H](c3ccccc3)OC(=O)[C@H]2[C@@H]1C(=O)O,0.307 (inactive)
15,Cc1ccccc1C(O)C1C=CC2C(=O)N(c3ccccc3)C(=O)C2N1Nc1ccc(C(C)C)cc1 (centres undefined),0.26 (inactive)
16,COc1ccc(CCNC(=O)[C@@H]2c3ccccc3C(=O)N(Cc3ccccc3Cl)[C@H]2c2ccc(CO)cc2)cc1,-0.153 (inactive)
17,O=C(NC1CC1)[C@@H]1c2ccccc2C(=O)N(Cc2ccccc2Cl)[C@H]1c1ccc(CO)cc1,-0.544 (inactive)
18,Cc1nc2cc(Br)ccc2c(=O)o1,0.502 (inactive)
19,CCN(CC)c1ccc(N2CC=CC34O[C@@H]5C=CCCOC(=O)C5[C@H]3C(=O)N(CCCCCCO)[C@@H]4C2=O)cc1 (some centres undefined),-1.98 (inactive)

# Biological target: Fibroblast growth factor 10 (Homo sapiens) (UniProt O15520)
# Sequence (O15520 whole entry, looked up): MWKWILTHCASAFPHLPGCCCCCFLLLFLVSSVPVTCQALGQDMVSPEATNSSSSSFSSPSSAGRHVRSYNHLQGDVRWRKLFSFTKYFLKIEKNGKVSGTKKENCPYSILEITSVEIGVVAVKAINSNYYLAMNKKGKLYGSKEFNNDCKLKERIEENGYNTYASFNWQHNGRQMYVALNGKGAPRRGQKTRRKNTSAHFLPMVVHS
# Experiment: compounds binding fibroblast growth factor 10 – biochemical, small-molecule microarray, 635 nm fluorescence, primary screen (AID 1102)
# Settings: FGF10 binding, fluorescence 635 nm, higher = more signal
row,Structure (SMILES),composite z-score
1,CC(CO)N1C(=O)[C@@H]2C3C(=O)OCCC/C=C\[C@H]3OC23C=CCN(C(C)(C)C)C(=O)[C@@H]13 (some centres undefined),0.259
2,CN1C(=O)C2C=CC(C(O)c3ccccc3)N(N(c3ccccc3)c3ccccc3)C2C1=O (centres undefined),-0.113
3,C=CCOC(=O)[C@H]1[C@@H]2C(=O)O[C@@H](c3ccccc3)[C@@H](c3ccccc3)N2[C@@H](c2ccc(OCCOC(=O)[C@@H]3C[C@@H]4C(=O)N[C@@H](CCCCNC(C)=O)C(=O)N4[C@@H]3c3ccc(O)cc3)cc2)[C@]12C(=O)Nc1ccccc12,0.768
4,C[C@H]1C2[C@H](Cc3ccccc3)NC(=O)[C@]23C(=O)N[C@H](Cc2ccccc2)C(=O)N2CCC[C@H]2C(=O)NC/C=C\C/C=C/C3[C@@H]2O[C@]12C (some centres undefined),0.428
5,CC(C)C(O)C1C=CC2C(=O)NC(=O)C2N1Nc1ccc(Cl)cc1Cl (centres undefined),-0.0826
6,COC(=O)C(CC#Cc1ccc2c(c1)[C@]1(C(=O)N2)[C@H](C(=O)Nc2nc3ccccc3s2)[C@H]2C(=O)O[C@H](c3ccccc3)[C@H](c3ccccc3)N2[C@@H]1c1ccc(O)cc1)C(=O)OC,1.28
7,CC(C)C(O)C1C=CC2C(=O)N(c3ccccc3)C(=O)C2N1Nc1ccc([N+](=O)[O-])cc1 (centres undefined),0.635
8,CC(C)C[C@@H]1NC(=O)[C@@H]2C[C@H](C(=O)NCc3ccc(F)cc3)[C@H](c3cccc(OCCO)c3)N2C1=O,1.2
9,CCCC[C@H]1OB(O)C[C@H]2C1=C(COC)C[C@H]1C(=O)N(C)C(=O)[C@H]12,0.486
10,COCCOC(=O)N1C(=O)[C@@]2(c3cc(C#Cc4ccc(OC)cc4)ccc31)[C@H](c1ccccc1OCCO)N1[C@H](c3ccccc3)[C@H](c3ccccc3)OC(=O)[C@H]1[C@@H]2C(=O)NC[C@H](O)c1ccccc1,1.14
11,CCOC(=O)C[C@H]1[C@H](OC(=O)c2ccc(C(=O)c3ccccc3)cc2)[C@@H](NC(=O)c2ccccc2)c2cc(OCCCO)ccc2N1C(=O)c1ccc2ccccc2n1,-0.286
12,O=C(c1ccccc1)N1C(=O)[C@@]2(Cc3ccccc31)N=C(c1ccc(OCCCO)cc1)O[C@H]2c1ccccc1,1.06
13,Cc1ccc(N2C(=O)c3ccccc3[C@@H](C(=O)NC3CC3)[C@@H]2c2ccc(CO)cc2)nc1,-1.5
14,[N-]=[N+]=Nc1ccccc1[C@@H]1OC(c2ccc(OCCCO)cc2)=N[C@]1(CCS(=O)(=O)c1ccccc1)C(N)=O,1.09
15,COC(=O)C(CC#Cc1ccc2c(c1)[C@]1(C(=O)N2)[C@H](C(=O)Nc2nc3ccccc3s2)[C@H]2C(=O)O[C@H](c3ccccc3)[C@H](c3ccccc3)N2[C@@H]1c1ccccc1OCCO)C(=O)OC,0.904
16,CCOC(=O)C[C@H]1[C@H](OC(=O)c2ccc(C(=O)c3ccccc3)cc2)[C@@H](NC(=O)CC(C)C)c2cc(OCCCO)ccc2N1C(=O)c1ccc2ccccc2n1,0.811
17,C=CC[C@]1(C(=O)NCc2ccccc2)N=C(c2ccc(OCCCO)cc2)O[C@H]1c1ccccc1N=[N+]=[N-],0.819
18,OCCCC1=CC(c2cccs2)N(Cc2cc3c(cc2Br)OCO3)CC1 (centres undefined),0.21

row,Structure (SMILES),composite z-score
1,COc1ccc(C#Cc2ccc3c(c2)[C@]2(C(=O)N3)[C@H](C(=O)Nc3nc4ccccc4s3)[C@H]3C(=O)O[C@H](c4ccccc4)[C@H](c4ccccc4)N3[C@@H]2c2ccc(O)cc2)cc1,1.43
2,NC(=O)[C@@H]1[C@H]2C(=O)O[C@H](c3ccccc3)[C@H](c3ccccc3)N2[C@H](c2ccc(O)cc2)[C@@]12C(=O)Nc1ccccc12,-0.433
3,CCCCC(CC)C(O)C1C=CC2C(=O)N(Cc3ccccc3)C(=O)C2N1n1cnnc1 (centres undefined),-0.0566
4,O=C1O[C@H](c2ccccc2)[C@H](c2ccccc2)N2[C@H]1[C@@H](C(=O)N1CCCCCCC1)[C@]1(C(=O)Nc3ccc(C#CCCO)cc31)[C@H]2c1ccccc1OCCO,1.76
5,C=CCNC(=O)[C@H]1[C@@H]2C(=O)O[C@@H](c3ccccc3)[C@@H](c3ccccc3)N2[C@@H](c2ccccc2OCCO)[C@]12C(=O)Nc1ccc(C#CCCO)cc12,1.66
6,COc1ccc(C#Cc2ccc3c(c2)[C@]2(C(=O)N3)[C@H](c3ccccc3OCCO)N3[C@H](c4ccccc4)[C@H](c4ccccc4)OC(=O)[C@H]3[C@@H]2C(=O)Nc2nc3ccccc3s2)cc1,1.09
7,CN1C(=O)C2C=CC(C(O)C3CC=CCC3)N(N(c3ccccc3)c3ccccc3)C2C1=O (centres undefined),-0.291
8,O=C1O[C@@H](c2ccccc2)[C@@H](c2ccccc2)N2[C@@H](c3ccccc3OCCO)[C@]3(C(=O)Nc4ccccc43)[C@@H](C(=O)Nc3nc4ccccc4s3)[C@H]12,1.23
9,O=C1NC(=O)C2C1C=CC(C(O)c1cc(C(F)(F)F)cc(C(F)(F)F)c1)N2Nc1ccccn1 (centres undefined),0.163
10,O=C(N1CCCCC1)[C@]1(Cc2ccccc2)N=C(c2ccc(OCCCO)cc2)O[C@@H]1c1ccccc1,0.956
11,CC(C)c1ccc(NN2C(C(O)c3ccc(B(O)O)cc3)C=CC3C(=O)N(c4ccccc4)C(=O)C32)cc1 (centres undefined),1.11
12,NC(=O)NCC#Cc1ccc2c(c1)[C@]1(C(=O)N2)[C@H](c2ccc(O)cc2)N2[C@H](c3ccccc3)[C@H](c3ccccc3)OC(=O)[C@H]2[C@@H]1C(=O)O,-0.114
13,Cc1ccccc1C(O)C1C=CC2C(=O)N(c3ccccc3)C(=O)C2N1Nc1ccc(C(C)C)cc1 (centres undefined),0.971
14,COc1ccc(CCNC(=O)[C@@H]2c3ccccc3C(=O)N(Cc3ccccc3Cl)[C@H]2c2ccc(CO)cc2)cc1,0.212
15,O=C(NC1CC1)[C@@H]1c2ccccc2C(=O)N(Cc2ccccc2Cl)[C@H]1c1ccc(CO)cc1,0.474
16,Cc1nc2cc(Br)ccc2c(=O)o1,0.543
17,CCN(CC)c1ccc(N2CC=CC34O[C@@H]5C=CCCOC(=O)C5[C@H]3C(=O)N(CCCCCCO)[C@@H]4C2=O)cc1 (some centres undefined),-1.26
